From the supplement of paper PMC9694430

Experiments:
Assay in all cases: thermal shift delta Tm vs DMSO control; higher = stronger stabilization (binding)
Conditions in all cases: 12.5 µM; protein concentration 2 µM
[1] = tested on: LOC_OS01G57100-cb003
Outline: (§1)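 Rice kinase domain constructs were expressed in E. coli, purified, and tested by differential scanning fluorimetry with compound added in DMSO. Each well of a 96-well plate held 19.5 μl of 2 μM kinase in 100 mM potassium phosphate pH 7.5, 150 mM NaCl, 10% glycerol and 5 × SYPRO Orange, and fluorescence was read from 25°C to 95°C at 0.05°C/s. The melting temperature shift is the mean of triplicates, taken against protein with DMSO alone after Boltzmann fitting.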

[2] = tested on: LOC_OS01G60330-cb001
Outline: as §1

[3] = tested on: LOC_OS01G60700-cb002
Outline: as §1

[4] = tested on: LOC_OS01G63280-cb003
Outline: as §1

[5] = tested on: LOC_OS01G67340-cb003
Outline: as §1

[6] = tested on: LOC_OS01G70970-cb002
Outline: as §1

[7] = tested on: LOC_OS02G07810-cb001
Outline: as §1

[8] = tested on: LOC_OS02G08530-cb003
Outline: as §1

[9] = tested on: LOC_OS02G14120-cb001
Outline: as §1

[10] = tested on: LOC_OS02G17970-cb001
Outline: as §1

[11] = tested on: LOC_OS02G45750-cb003
Outline: as §1

[12] = tested on: LOC_OS02G54510-cb004
Outline: as §1

[13] = tested on: LOC_OS03G04050-cb001
Outline: as §1

[14] = tested on: LOC_OS03G12390-cb001
Outline: as §1

[15] = tested on: LOC_OS03G27990-cb004
Outline: as §1

[16] = tested on: LOC_OS03G50450-cb001
Outline: as §1

[17] = tested on: LOC_OS03G50810-cb003
Outline: as §1

[18] = tested on: LOC_OS04G35114-cb001
Outline: as §1

[19] = tested on: T1, LOC_OS04G38480-cb003
T1 sequence (whole entry): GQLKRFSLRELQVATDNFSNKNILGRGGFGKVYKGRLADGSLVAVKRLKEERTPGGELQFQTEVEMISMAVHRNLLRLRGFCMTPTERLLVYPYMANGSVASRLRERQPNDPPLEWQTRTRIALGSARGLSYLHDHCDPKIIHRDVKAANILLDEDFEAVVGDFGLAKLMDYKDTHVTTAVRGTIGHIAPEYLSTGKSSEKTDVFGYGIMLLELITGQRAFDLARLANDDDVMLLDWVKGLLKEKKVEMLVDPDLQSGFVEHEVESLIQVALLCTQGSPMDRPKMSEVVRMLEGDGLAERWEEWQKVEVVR
Outline: as §1

[20] = tested on: T2, LOC_OS04G41100-cb001
T2 sequence (whole entry): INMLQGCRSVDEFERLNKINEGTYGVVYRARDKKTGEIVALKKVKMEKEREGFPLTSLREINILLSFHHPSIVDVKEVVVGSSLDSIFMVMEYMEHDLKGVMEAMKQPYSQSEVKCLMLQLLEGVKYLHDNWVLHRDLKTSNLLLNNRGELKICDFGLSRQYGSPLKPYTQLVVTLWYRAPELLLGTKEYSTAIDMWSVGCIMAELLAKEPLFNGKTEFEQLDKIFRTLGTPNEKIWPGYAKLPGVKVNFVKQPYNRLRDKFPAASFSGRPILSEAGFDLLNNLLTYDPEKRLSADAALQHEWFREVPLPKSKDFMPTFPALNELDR
Outline: as §1

| SMILES | thermal shift delta Tm [1] [°C] | thermal shift delta Tm [2] [°C] | thermal shift delta Tm [3] [°C] | thermal shift delta Tm [4] [°C] | thermal shift delta Tm [5] [°C] | thermal shift delta Tm [6] [°C] | thermal shift delta Tm [7] [°C] | thermal shift delta Tm [8] [°C] | thermal shift delta Tm [9] [°C] | thermal shift delta Tm [10] [°C] | thermal shift delta Tm [11] [°C] | thermal shift delta Tm [12] [°C] | thermal shift delta Tm [13] [°C] | thermal shift delta Tm [14] [°C] | thermal shift delta Tm [15] [°C] | thermal shift delta Tm [16] [°C] | thermal shift delta Tm [17] [°C] | thermal shift delta Tm [18] [°C] | thermal shift delta Tm [19] [°C] | thermal shift delta Tm [20] [°C] |
| --- | --- | --- | --- | --- | --- | --- | --- | --- | --- | --- | --- | --- | --- | --- | --- | --- | --- | --- | --- | --- |
| Cc1nc2ccc(-n3ncc(C(=O)c4cc5ccccc5[nH]4)c3N)cc2[nH]1 | -0.72 | 2.34 | -0.42 | 1.52 | 2.11 | 0.1 | 0.91 | 1.17 | 0.03 | 1.37 | 2.94 | 4.14 | 0.05 | 1.25 | 0.29 | -0.16 | 0.75 | 3.8 | 0.93 | -0.16 |
| Cc1ccc(C(=O)Nc2ccc(CN3CCN(C)CC3)c(C(F)(F)F)c2)cc1C#Cc1cnc2[nH]ncc2c1 [GZD824 Dimesylate] | 1.83 | 4.46 | 1.12 | 16.6 | 2.51 | 5.22 | 0.8 | 3.54 | 4.33 | 0.61 | 10.6 | – | 0.96 | 3.54 | 1.61 | 1.08 | 6.3 | 1.99 | 1.28 | 2.67 |
| O=C(O[C@@H]1Cc2c(O)cc(O)cc2O[C@@H]1c1cc(O)c(O)c(O)c1)c1cc(O)c(O)c(O)c1 [(-)-Epigallocatechin Gallate] | 13.4 | 0.66 | -5.2 | – | 1 | -0.02 | 3.56 | -2.15 | 0.07 | – | -1.81 | -0.12 | 0.68 | -1.02 | 0.05 | -0.27 | -1.51 | -2.2 | 2.43 | 1.15 |
| CN1CCN(c2ccc(C(=O)Nc3n[nH]c4ccc(Cc5cc(F)cc(F)c5)cc34)c(NC3CCOCC3)c2)CC1 [Entrectinib (RXDX-101)] | 0.09 | 4.04 | 0.42 | -0.06 | 0.57 | 1.01 | 0.27 | 3.95 | 5.28 | 0.09 | 8.16 | 1.58 | 0.06 | 2.99 | 0.44 | 0.86 | 7.06 | 7.44 | 2.7 | 0.77 |
